Rab2 wt GTP = changes GTP binding to wildtype dog Rab2A, up or down | GST-Rab2 wt beads, Bodipy-GTP binding, flow cytometry | actives 0.19% (n = 190,000) | P61105 | GTP binding activity, % at 10 µM;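 active = GTP binding activity at least 20 points away from 100%, either lowered or raised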
Rac1 mut GTP = alters GTP binding to activated mutant human Rac1 | GST-Rac1 activated beads, fluorescent GTP binding, flow cytometry; actives lie on both sides; 100% means binding = to untreated wells | percent activity (GTP binding), % at 10 µM | actives 0.11% (n = 190,000);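 active = GTP binding at least 20 percentage points away from the 100% baseline, in either direction, so actives lie on both sides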
Cdc42 wt GTP = human Cdc42 wildtype GTP binding change, either direction; GST-Cdc42 beads, Bodipy-GTP binding, flow cytometry; actives lie on both sides; percent activity (GTP binding), % at 10 µM; actives 0.2% (n = 190,000); AID 761;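 active = percent activity GTP binding at least 20 points away from the 100% baseline, either down as inhibitor or up as activator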;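 also: median bead fluorescence of bound Bodipy-FL-GTP at 100 nM; below 100% means less GTP binding so inhibitor and above means activator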
Target sequence (P60953 whole entry, looked up): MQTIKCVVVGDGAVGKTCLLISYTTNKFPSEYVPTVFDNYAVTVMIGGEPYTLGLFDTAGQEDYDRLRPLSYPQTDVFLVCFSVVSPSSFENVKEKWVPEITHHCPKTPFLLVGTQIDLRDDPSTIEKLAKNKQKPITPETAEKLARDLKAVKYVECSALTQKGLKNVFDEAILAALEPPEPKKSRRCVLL
Rab7 wt GTP bind = alters GTP binding to wildtype dog Rab7; AID 758; GST-Rab7 beads, fluorescent GTP binding, flow cytometry; actives lie on both sides; untreated = 100%, excess cold GTP = 0%; GTP binding activity (percent of control), % at 10 µM; actives 0.055% (n = 190,000);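 active = fluorescent GTP binding to Rab7 beads changed by at least 20 points from the 100% baseline, either direction, mostly lower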;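 also: median green fluorescence of bound Bodipy-FL-GTP per Rab7 bead population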
HRas wt GTP bind = modulators of GTP binding to human HRas wildtype; P01112; GST-Ras wt beads, Bodipy-FL-GTP binding, flow cytometry; actives lie on both sides; GTP binding activity, % at 10 µM; actives 0.14% (n = 190,000);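 active = GTP binding activity at least 20% away from the 100% baseline, either lowered as inhibitor or raised as activator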
Target sequence (P01112 whole entry, looked up): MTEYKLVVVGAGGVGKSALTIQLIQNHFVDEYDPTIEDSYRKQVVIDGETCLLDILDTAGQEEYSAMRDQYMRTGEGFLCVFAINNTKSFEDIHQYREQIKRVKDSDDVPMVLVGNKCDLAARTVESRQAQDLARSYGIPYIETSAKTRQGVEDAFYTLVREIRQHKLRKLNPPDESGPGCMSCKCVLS
Rac1 wt modul = alters GTP binding to wildtype human Rac1. actives 0.27% (n = 190,000). GTP binding activity (% of control), % at 10 µM. GST-Rac1 beads, fluorescent GTP binding, flow cytometry; actives lie on both sides; 0 = cold GTP competed, 100 = untreated. AID 757;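 active = GTP binding activity at least 20 points away from the 100% control level, either lower or higher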
Each line names hits and unclear results; the compound was inactive in the other large screens; [ ] = remark or other dose. Sampled rows, rich in hits. Any-hit rate of the full collection: about 0.38%.

Clc1ccc(Cn2ncc3c(N4CCCC4)ncnc32)cc1	none
O=C(O)COc1ccccc1/C=N/NC(=O)c1cc(-c2ccc(F)cc2)nc2ccccc12	Rac1 wt modul 78
COc1cc(/C=C2\SC(=Nc3ccc(O)cc3)NC2=O)cc(OC)c1O	Cdc42 wt GTP 79.0, Rac1 wt modul 72.0
COc1ccc2c(C)nc(N/C(N)=N/S(=O)(=O)c3ccc(C)cc3)nc2c1	Rac1 wt modul 77
Cc1cc(NC(=O)CSc2nc3ccccc3c(=O)n2C2CCCC2)no1	none
CCCc1cc(NCc2ccccn2)n2c(nc3ccccc32)c1C#N	Rac1 wt modul 75
CCOc1ccccc1NC(=O)c1cc(SC)ccc1Cl	none
Cc1nc2ccccn2c1-c1csc(Nc2cccc(O)c2)n1	Rac1 wt modul 75
COc1cc(/C=N/NC(=O)c2cnn3c(C)cc(-c4ccccc4)nc23)ccc1O	none
Cc1sc2nc3c(SC(C)C(=O)O)cc(C(=O)c4ccccc4O)cn3c(=O)c2c1C (stereo not given)	Rac1 wt modul 75
CC1(C)Cc2c(sc3c2C2=NCCN2C=N3)CS1	Rac1 wt modul 123.0[activator]
Nc1nonc1C(=O)NCCN=Cc1ccccc1O	none
Cc1[nH]n(-c2ccc([N+](=O)[O-])cc2)c(=O)c1C=NCCc1c(C)[nH]c2ccccc12	none
COc1ccc(CNc2nc3ccccc3n2Cc2ccc(C)cc2)cc1OC	Rab2 wt GTP 123[activator], Rac1 mut GTP 125[activator], Cdc42 wt GTP 131[activator], HRas wt GTP bind 121[activator], Rac1 wt modul 142[activator]
CCC(C)NC(=O)Nc1ccc(C)cc1C (stereo not given)	none
C=CCn1c(O)c(N=NC(=O)c2ccccc2NS(=O)(=O)c2cccs2)c2ccccc21	none
Oc1ccc(/C=N/Nc2nc(-c3ccc(Cl)cc3)cc(C(F)(F)F)n2)cc1	none
CCOC(=O)c1cnc(SCc2ccc(C)cc2)nc1N	Rac1 wt modul 120[activator]
CC(C)(C)NC(=O)CCN(/N=C/c1ccc([N+](=O)[O-])o1)C1=NS(=O)(=O)c2ccccc21	Rab2 wt GTP 45.0, Rac1 mut GTP 59.0, Cdc42 wt GTP 56.0, Rab7 wt GTP bind 72.0, HRas wt GTP bind 42.0, Rac1 wt modul 50.0
Cc1cn2c(nc(=O)c3cccnc32)s1	Rac1 wt modul 76
CCCc1cc(NCC2CCCO2)n2c(nc3ccccc32)c1C#N (stereo not given)	none
CC(Oc1ccccc1)C(=O)N1CCN=C1SCc1ccccc1 (stereo not given)	none
CC(C)NC(=O)C12CC3CC(C1)CC(n1cnc(Cl)n1)(C3)C2	Rac1 wt modul 121.0[activator]
CN(C)CCCn1c(SCC(=O)N2c3ccccc3Sc3ccccc32)nc2ccccc2c1=O	none
C=CCOc1ccc(C2CC(C)=NN2c2ccccc2)cc1 (stereo not given)	none
Nc1nonc1C(=O)NCCN=Cc1cc(Cc2ccccc2)cc(Br)c1O	Rab2 wt GTP 122.0[activator], Cdc42 wt GTP 125.0[activator], Rac1 wt modul 128.0[activator]
Clc1ccc(Cn2ncc3c(N4CCOCC4)ncnc32)cc1	Rab2 wt GTP 59
CCC(C)/C=C/C1=CC2=C(Cl)C(=O)C3(C)OC(=O)C(C(=O)C(C)C(C)O)C3C2=CO1 (stereo not given)	none
O=C(O)c1ccc(NC(=S)NC2CCCCC2)cc1	none
O=C(c1ccc(S(=O)(=O)c2ccccc2Cl)c([N+](=O)[O-])c1)N1CCCCCC1	none
CCN(CC(=O)Nc1ccccc1OC)CC(=O)Nc1sccc1C#N	none
N#Cc1c(C(F)(F)F)cc(-c2ccc(Cl)cc2)[nH]c1=O	Rac1 mut GTP 78, Cdc42 wt GTP 76, Rab7 wt GTP bind 78, Rac1 wt modul 78
O=c1[nH]c(=O)c2nnc(N/N=C\c3ccc(O)cc3)nc2[nH]1	Rab2 wt GTP 59.0, Rac1 mut GTP 74.0, Cdc42 wt GTP 60.0, HRas wt GTP bind 63.0, Rac1 wt modul 54.0
O=c1nc2c(O)cccn2c2c1c(=O)[nH]c1ccccc12	Rab2 wt GTP 62, Rac1 mut GTP 77, Cdc42 wt GTP 70, HRas wt GTP bind 59, Rac1 wt modul 61
COC(=O)C1=C(C)NC(=O)/C1=C\c1cc(C)n(-c2c(C)cccc2C)c1C	Rab2 wt GTP 123.0[activator], Cdc42 wt GTP 121.0[activator], HRas wt GTP bind 122.0[activator]
S=C(Nc1ccc(Oc2ccc(NC(=S)NC3CCCCC3)cc2)cc1)NC1CCCCC1	none
O=C(Nn1c(O)c(C=C2N=c3ccccc3=N2)sc1=S)c1ccc(Cl)cc1	none
COc1cc(/C=N/NC(=O)CN(Cc2ccccc2)S(=O)(=O)c2ccc3c(c2)OCCO3)ccc1O	Rab2 wt GTP 78.0, Rac1 wt modul 78.0
COc1ccc(/C=N/NC(=O)CN(Cc2ccccc2)S(=O)(=O)c2ccc3c(c2)OCCO3)cc1	none
COC(=O)C1=C(C)NC(=O)/C1=C\c1cc(C)n(-c2ccccc2C)c1C	none
CC1CC(C)(C)CC2(C1)NC(=O)N(CC(=O)NC1CCCc3ccccc31)C2=O (stereo not given)	none
COc1cc(/C=N/Nc2nc(C)nc3c2cnn3-c2ccccc2)ccc1O	Rab2 wt GTP 79.0, Cdc42 wt GTP 77.0, Rac1 wt modul 70.0
O=S(=O)(CC(CN1CCOCC1)N1CCOCC1)c1ccccc1 (stereo not given)	Rab2 wt GTP 55.0, Rac1 mut GTP 53.0, Cdc42 wt GTP 60.0, Rab7 wt GTP bind 23.0, HRas wt GTP bind 58.0, Rac1 wt modul 56.0
CCCCn1c(SCC(=O)c2ccccc2)nc2c1c(=O)[nH]c(=O)n2C	Rab2 wt GTP 36, Rac1 mut GTP 36, Cdc42 wt GTP 38, Rab7 wt GTP bind 21, HRas wt GTP bind 41, Rac1 wt modul 33
Cc1c(CCC(=O)O)c(=O)oc2cc3occ(-c4ccc(F)cc4)c3cc12	Rac1 wt modul 68.0
CNC(=O)COC(=O)c1cc(NC(=O)c2ccco2)c(OC)c(OC)c1	Cdc42 wt GTP 78.0
CCOc1ccccc1C1C(C(=O)OC)=C(N)OC2=C1C(=O)CCC2 (stereo not given)	Cdc42 wt GTP 125[activator], Rac1 wt modul 133[activator]
CCOC(=O)C1=NN(c2ccc(C)cc2)CC1C(=O)OC (stereo not given)	Rac1 wt modul 123.0[activator]
O=C(NNc1nc2c(F)cccc2s1)c1cc(=O)c2ccccc2o1	Rac1 mut GTP 76
CCOC(=O)C1=C(N)OC2=C(C(=O)CCC2)C1c1ccco1 (stereo not given)	none
N#Cc1c(-c2cccc(Br)c2)cc(-c2ccco2)[nH]c1=O	Rac1 mut GTP 76, Cdc42 wt GTP 79, Rac1 wt modul 75
COc1cc(/C=N/NC(=O)CN(Cc2ccco2)S(=O)(=O)c2ccccc2)ccc1O	Rac1 wt modul 77.0
NS(=O)(=O)c1ccc(N2N=C(c3ccccc3)CC2c2cccc(F)c2)cc1 (stereo not given)	Cdc42 wt GTP 61
CCCn1nc([N+](=O)[O-])c(C(C#N)c2nc3ccccc3o2)c(Cl)c1=O (stereo not given)	none
COc1cc(-c2cc(=O)c3c(O)cc(O)cc3o2)ccc1O	Rac1 wt modul 78.0

High-throughput results: PubChem, NMMLSC
